# Test results: PubChem BioAssay (NCATS)
# Inconclusive results are not listed. A call without a number means that no potency is given here. A number with no mark means an inactive call. Active and inactive are the calls of the source. The call rests on the fitted dose curve; in most records, active means well fitted curve in the direction sought with a large enough effect; inconclusive means small, poorly fitted or top-dose-only effect, or another doubt; inactive means no such curve, though single readings can be large; an effect the other way counts as inactive or inconclusive.
# Key:
# [1] = target: Rap guanine nucleotide exchange factor 3 (Homo sapiens) (UniProt O95398); assay: Confirmatory qHTS for antagonist of cAMP-regulated guanine nucleotide exchange factor 3 (EPAC1) (AID 1645880); further: nearly all actives have a fitted effect of over 55% in size; further: potency means the concentration at half of the fitted maximal effect
# Rap guanine nucleotide exchange factor 3 (Homo sapiens), sequence (O95398 whole entry, looked up): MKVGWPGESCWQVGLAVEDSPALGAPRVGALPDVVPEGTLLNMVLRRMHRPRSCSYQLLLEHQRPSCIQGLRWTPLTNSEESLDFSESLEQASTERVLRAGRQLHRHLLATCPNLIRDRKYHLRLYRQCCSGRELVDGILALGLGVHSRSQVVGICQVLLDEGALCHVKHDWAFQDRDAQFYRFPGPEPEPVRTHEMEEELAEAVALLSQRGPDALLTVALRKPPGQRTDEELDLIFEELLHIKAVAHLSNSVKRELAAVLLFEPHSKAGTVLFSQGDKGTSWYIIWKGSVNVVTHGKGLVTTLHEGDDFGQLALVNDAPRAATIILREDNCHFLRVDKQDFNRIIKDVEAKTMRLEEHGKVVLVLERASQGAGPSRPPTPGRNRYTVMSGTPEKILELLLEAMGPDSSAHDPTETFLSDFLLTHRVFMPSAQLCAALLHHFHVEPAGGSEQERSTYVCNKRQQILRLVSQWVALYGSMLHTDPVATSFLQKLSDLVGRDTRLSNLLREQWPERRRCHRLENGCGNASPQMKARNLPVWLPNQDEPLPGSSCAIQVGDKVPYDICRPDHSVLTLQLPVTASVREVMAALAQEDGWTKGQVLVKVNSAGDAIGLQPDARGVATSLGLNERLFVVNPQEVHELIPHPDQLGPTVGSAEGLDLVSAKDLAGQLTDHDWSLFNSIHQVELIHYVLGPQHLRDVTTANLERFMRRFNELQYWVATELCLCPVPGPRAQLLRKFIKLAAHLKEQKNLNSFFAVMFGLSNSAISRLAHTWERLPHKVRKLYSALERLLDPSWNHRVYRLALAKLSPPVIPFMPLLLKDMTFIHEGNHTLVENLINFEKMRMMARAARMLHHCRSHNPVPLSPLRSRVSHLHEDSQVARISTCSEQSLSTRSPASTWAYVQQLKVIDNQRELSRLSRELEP
# How it was run: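 Nucleotide exchange uses 100 nM EPAC1, 250 nM RAP1B-BODIPY-GDP and 50 uM GDP, with compounds in a concentration-titration series. After 5 min at room temperature, fluorescence (480 nm ex/540 nm em) is read every 5 min for 30 min. Data are normalized to control ATA and DMSO.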
# [2] = target: Rap guanine nucleotide exchange factor 3 (Homo sapiens) (UniProt O95398); assay: Confirmatory qHTS for agonist of cAMP-regulated guanine nucleotide exchange factor 3 (EPAC1) (AID 1645881);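 further: EPAC1 catalysed release of BODIPY-GDP from Rap1B seen as fluorescence loss; nearly all actives have a fitted effect of over 75% in size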
# [3] = target: Rap guanine nucleotide exchange factor 4 (Homo sapiens) (UniProt Q8WZA2); assay: Confirmatory qHTS for agonist of cAMP-regulated guanine nucleotide exchange factor 4 (EPAC2) (AID 1645884);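 further: nucleotide exchange releases bodipy-GDP from Rap1 and this lowers its fluorescence; nearly all actives have a fitted effect of over 65% in size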
# Rap guanine nucleotide exchange factor 4 (Homo sapiens), sequence (Q8WZA2 whole entry, looked up): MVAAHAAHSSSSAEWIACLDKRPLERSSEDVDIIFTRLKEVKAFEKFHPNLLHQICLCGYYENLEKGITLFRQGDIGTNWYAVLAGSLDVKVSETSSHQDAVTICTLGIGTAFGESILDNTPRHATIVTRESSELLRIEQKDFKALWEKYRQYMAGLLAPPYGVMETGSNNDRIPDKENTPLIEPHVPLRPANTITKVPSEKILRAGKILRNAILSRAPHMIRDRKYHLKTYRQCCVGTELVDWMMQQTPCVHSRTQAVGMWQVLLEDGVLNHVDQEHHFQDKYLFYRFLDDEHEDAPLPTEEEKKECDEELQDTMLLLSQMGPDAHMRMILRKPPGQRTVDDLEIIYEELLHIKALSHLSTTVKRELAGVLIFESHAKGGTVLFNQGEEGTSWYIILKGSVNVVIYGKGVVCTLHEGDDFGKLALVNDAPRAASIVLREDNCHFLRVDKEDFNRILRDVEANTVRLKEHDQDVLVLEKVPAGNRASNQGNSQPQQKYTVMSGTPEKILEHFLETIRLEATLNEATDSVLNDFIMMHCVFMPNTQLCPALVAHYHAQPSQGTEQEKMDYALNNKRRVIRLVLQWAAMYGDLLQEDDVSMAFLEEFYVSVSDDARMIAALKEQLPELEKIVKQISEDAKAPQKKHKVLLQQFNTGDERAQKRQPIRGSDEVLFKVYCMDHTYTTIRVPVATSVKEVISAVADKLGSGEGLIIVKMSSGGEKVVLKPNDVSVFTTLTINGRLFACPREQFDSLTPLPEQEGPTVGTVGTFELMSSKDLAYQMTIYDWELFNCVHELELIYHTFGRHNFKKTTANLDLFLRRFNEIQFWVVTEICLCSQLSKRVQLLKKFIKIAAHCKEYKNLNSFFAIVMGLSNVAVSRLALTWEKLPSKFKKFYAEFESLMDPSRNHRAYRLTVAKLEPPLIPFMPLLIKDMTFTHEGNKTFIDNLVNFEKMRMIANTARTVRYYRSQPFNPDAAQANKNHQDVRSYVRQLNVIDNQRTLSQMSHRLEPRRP
# [4] = target: Rap guanine nucleotide exchange factor 4 (Homo sapiens) (UniProt Q8WZA2); assay: Confirmatory qHTS for antagonist of cAMP-regulated guanine nucleotide exchange factor 4 (EPAC2) (AID 1645885); further: nearly all actives have a fitted effect of over 25% in size; further: potency means the concentration at half of the fitted maximal effect
# [5] = target: Rap guanine nucleotide exchange factor 3 (Homo sapiens) (UniProt O95398); assay: Counterscreen qHTS for antagonist of cAMP-regulated guanine nucleotide exchange factor 3 (EPAC1) (AID 1645888);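 further: fluorescence loss as bound BODIPY-GDP is released from Rap1B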
# How it was run: (§1)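 Rap1B–BODIPY-GDP (250 nM) with 50 uM GDP; compounds pin-transferred to 9.74 nM–152 uM final (activator) or from 7.32 nM upwards (inhibitor). Fluorescence Ex/Em 480/540 nm read at 5 and 30 min, then after adding cAMP or buffer, at room temperature.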
# [6] = target: Rap guanine nucleotide exchange factor 3 (Homo sapiens) (UniProt O95398); assay: Counterscreen qHTS for agonist of cAMP-regulated guanine nucleotide exchange factor 3 (EPAC1) (AID 1645889); further: nearly all actives have a fitted effect of over 40% in size
# How it was run: as §1
Compound,Potency [1],Potency [2],Potency [3],Potency [4],Potency [5],Potency [6],outcome [4],activation [3],"activity change, negative = inhibition [5]",activation [6]
Cc1sc(N)c(C(=O)c2ccccc2Cl)c1C,inactive,inactive,inactive,19 µM (active),inactive,inactive,–,–,–,–
CC(=O)c1cccc(OC(=O)C2=CC=CN3CCS(=O)(=O)N=C23)c1,inactive,inactive,inactive,inactive,inactive,inactive,–,–,–,–
CC1CCCCC1NC(=O)COC(=O)c1c2c(nc3ccccc13)/C(=C/c1ccco1)CC2 (stereo unspecified),75.7 µM (active),inactive,inactive,inactive,inactive,inactive,–,–,–,–
CCC(=O)N1c2nc(C(C)C)nn2C2(CCCCC2)[C@@H]2CCCC[C@@H]21,inactive,inactive,inactive,–,inactive,inactive,inactive [at 12.7 µM],–,–,–
CC1(C(=O)NS(=O)(=O)c2ccc(Cl)s2)CCN1C(=O)C1(c2ccccc2)CCCC1 (stereo unspecified),37.9 µM (active),inactive,inactive,8.49 µM (active),inactive,inactive,–,–,–,–
Cc1ccc(NC(=O)N2CCN(c3nnc(C)c4c(C)n(-c5ccc(Cl)cc5)nc34)CC2)c(C)c1,inactive,inactive,inactive,inactive,inactive,inactive,–,–,–,–
Cc1sc2ncnc(N3CCCC(C)C3)c2c1C (stereo unspecified),inactive,inactive,inactive,inactive,inactive,inactive,–,–,–,–
CO/N=C(/COc1ccc(F)cc1)c1ccc(OC)cc1,inactive,inactive,–,inactive,–,–,–,"-0.137% [at 17.1 µM, percent relative to cAMP agonist control]",-12% [at 30.8 µM],2.57% [at 30.8 µM]
CC(C)CNC(=O)c1[nH]c(C(F)(F)F)nc1-c1ccccc1,inactive,inactive,–,inactive,–,–,–,"3.83% [at 17.1 µM, percent relative to cAMP agonist control]",-17.1% [at 30.8 µM],30.5% [at 30.8 µM]
CC1(C)Cc2ccccc2-c2nnc(-c3ccc4ccccc4n3)n21,inactive,inactive,inactive,inactive,inactive,inactive,–,–,–,–
CCN(CC)CCn1c2c(c(SCC(=O)NCc3ccccc3)nc1=O)CCCC2,inactive,inactive,inactive,inactive,inactive,inactive,–,–,–,–
Nc1ncnc2nc(Sc3ccc(Cl)cc3)[nH]c12,inactive,inactive,inactive,inactive,inactive,inactive,–,–,–,–
O=C(Nc1cccc(Cl)c1)OC1CCCCc2cccnc21 (stereo unspecified),inactive,inactive,–,inactive,–,–,–,"5.07% [at 17.1 µM, percent relative to cAMP agonist control]",-21.2% [at 30.8 µM],25.6% [at 30.8 µM]
COc1cc(/C=C2\SC(=S)N(C(C(=O)O)c3ccccc3)C2=O)ccc1O (stereo unspecified),47.8 µM (active),inactive,inactive,42.6 µM (active),inactive,inactive,–,–,–,–
Cn1cc([C@]2(O)C(=O)Nc3ccc(F)cc32)c2ccccc21,inactive,inactive,–,inactive,–,–,–,"-4.66% [at 17.1 µM, percent relative to cAMP agonist control]",-17.1% [at 30.8 µM],12.7% [at 30.8 µM]
O=C(CN1C(=O)N/C(=C\c2ccccc2OCc2ccc(C(=O)O)cc2)C1=O)Nc1ccccc1F,28.2 µM (active),inactive,–,inactive,–,–,–,"5.81% [at 17.1 µM, percent relative to cAMP agonist control]",-13.4% [at 30.8 µM],19.6% [at 30.8 µM]
Cc1csc(SCC(=O)NC23CC4CC(CC(C4)C2)C3)n1,inactive,inactive,–,inactive,–,–,–,"1.39% [at 17.1 µM, percent relative to cAMP agonist control]",-23.6% [at 30.8 µM],22.6% [at 30.8 µM]
Clc1ccc(-c2cc3ccccc3nc2N2CCOCC2)cc1,inactive,inactive,inactive,inactive,inactive,inactive,–,–,–,–
CCCCN1C(=O)C(O)(c2c[nH]c3ccccc23)c2cc(Br)ccc21 (stereo unspecified),inactive,inactive,inactive,inactive,inactive,inactive,–,–,–,–
CC(=O)NC(C)c1nc2ccccc2n1Cc1ccccc1Cl (stereo unspecified),inactive,inactive,inactive,inactive,inactive,inactive,–,–,–,–
Cc1nn(CCc2nc(-c3ccco3)cs2)c2[nH]c(=O)cc(C(F)(F)F)c12,inactive,inactive,inactive,inactive,inactive,inactive,–,–,–,–
